Measurements: PubChem BioAssay (NCI)
The panel holds about 79,000 compounds, 15% with a hit somewhere; the sample as a whole holds those more often. Unmarked numbers belong to inactive results. Calls of active or inactive are those of the source. Rule as the data show it: active = growth inhibition above about 70%; inactive = the rest.

Assays:
[1] = NCI Yeast Anticancer Drug Screen. Data for the rad50 strain (AID 155);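 also: 0% = growth of vehicle-only cultures of the same strain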; settings: S. cerevisiae rad50 strain growth inhibition, hits give high values
Outline: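 Inhibition values express reduced yeast growth in compound-treated cultures relative to vehicle-treated controls.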

[2] = NCI Yeast Anticancer Drug Screen. Data for the mec2-1 strain (AID 157); settings: S. cerevisiae mec2-1 strain, hits give high values
Outline: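 Using mec2-1 yeast: add compound, measure growth, express inhibition versus vehicle-treated cultures.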

[3] = NCI Yeast Anticancer Drug Screen. Data for the sgs1 mgt1 strain (AID 161);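 also: 0% = growth of cultures given vehicle only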; settings: S. cerevisiae sgs1 mgt1 strain, hits give high values
Outline: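 Growth of a repair-deficient yeast mutant was monitored after compound treatment and expressed as inhibition relative to vehicle-treated cultures.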

[4] = NCI Yeast Anticancer Drug Screen. Data for the cln2 rad14 strain (AID 165);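 also: 0% = growth equal to vehicle treated cultures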; settings: S. cerevisiae cln2 rad14 strain, hits give high values
Outline: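 Yeast strain cln2 rad14, bearing defects in cell cycle control and DNA repair, serves as the test system; values reflect growth inhibition compared with vehicle.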

[5] = NCI Yeast Anticancer Drug Screen. Data for the bub3 strain (AID 167); settings: S. cerevisiae bub3 mutant strain, hits give high values
Outline: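 Steps: expose the mutant yeast strain to compound; grow alongside vehicle-treated cultures; measure growth; express inhibition against the vehicle cultures.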

[6] = NCI Yeast Anticancer Drug Screen. Data for the mlh1 rad18 strain (AID 175); settings: S. cerevisiae mlh1 rad18 strain growth inhibition, hits give high values
Outline: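 Steps: expose repair-defective yeast to compound; measure growth; express inhibition against vehicle-treated controls.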

[7] = at 5.0 µM (retest, dose inferred, filed as 0.5)
[8] = at 50.0 µM (retest, dose inferred, filed as 5.0)

Row | SMILES | growth inhibition [1, 7] | growth inhibition [1, 8] | growth inhibition ([1]; at 50.0 µM) | growth inhibition [2, 7] | growth inhibition [2, 8] | growth inhibition ([2]; at 50.0 µM) | growth inhibition [3, 7] | growth inhibition [3, 8] | growth inhibition ([3]; at 50.0 µM) | growth inhibition [4, 7] | growth inhibition [4, 8] | growth inhibition ([4]; at 50.0 µM) | growth inhibition [5, 7] | growth inhibition [5, 8] | growth inhibition ([5]; at 50.0 µM) | growth inhibition [6, 7] | growth inhibition [6, 8] | growth inhibition ([6]; at 50.0 µM)
1 | COC1=CC(=O)c2ncc(Cl)cc2C1=O | -4% | 97% (active) | 96% (active) | -2% | 92% (active) | 95.5% (active) | -9% | 89% (active) | 93.2% (active) | -10% | 96% (active) | 97.3% (active) | -40% | 88% (active) | 83.5% (active) | 28% | 97% (active) | 98.3% (active)
2 | CCN(CC)c1ccc(/C=C2/C[N+](C)(C)C/C(=C/c3ccc(N(CC)CC)cc3)C2=O)cc1 | -17% | 95% (active) | 79.5% (active) | -19% | 91% (active) | 78.5% (active) | -13% | 97% (active) | 79.2% (active) | 4% | 95% (active) | 76.5% (active) | -20% | 80% (active) | 81.5% (active) | -6% | 96% (active) | 82.2% (active)
3 | O=C(c1ccccc1)C(Br)C(Br)c1ccc(Cl)c(Cl)c1 (configuration not stated) | 67% | 96% (active) | -8.65% | 69% | 98% (active) | 24.3% | 92% (active) | 97% (active) | 60.1% | 39% | 97% (active) | -16.2% | 87% (active) | 98% (active) | 13.1% | 73% (active) | 97% (active) | 77.8% (active)
4 | CC/C(=C(/CC)c1ccc(O)cc1)c1ccc([O-])cc1.CC/C(=C(/CC)c1ccc(O)cc1)c1ccc([O-])cc1.O=C([CH-]C(=O)c1ccccc1)c1ccccc1.O=C([CH-]C(=O)c1ccccc1)c1ccccc1.[Ti+4] | 64% | 95% (active) | 88.8% (active) | 60% | 97% (active) | 92% (active) | 74% (active) | 98% (active) | 92.8% (active) | 56% | 96% (active) | 91.5% (active) | 78% (active) | 98% (active) | 90.2% (active) | 80% (active) | 93% (active) | 89% (active)
5 | CCOC(=O)Nc1cc2c(cc1Br)-c1ccccc1C2O (configuration not stated) | -1% | -3% | 10% | -3% | 12% | -5.6% | -7% | 1% | 10.4% | -2% | 27% | -2.85% | 68% | 95% (active) | 69.4% | -2% | 7% | 18.7%
6 | COc1ccc(C2c3cn[nH]c3CC3CCCCC32)cc1 (configuration not stated) | 25% | 98% (active) | 75.8% (active) | -8% | 99% (active) | 83.8% (active) | 9% | 98% (active) | 85.5% (active) | 31% | 99% (active) | 89.8% (active) | -20% | 99% (active) | 88.3% (active) | 8% | 98% (active) | 90.7% (active)
7 | O=C1c2ccccc2C(=O)c2c1ccc(O)c2O.[Cu] | 87% (active) | 92% (active) | 98% (active) | 41% | 95% (active) | 96.7% (active) | 99% (active) | 96% (active) | 96.9% (active) | 26% | 91% (active) | 33.1% | 86% (active) | 94% (active) | 93.6% (active) | 66% | 94% (active) | 96.8% (active)
8 | CC1(C)N([O-])[N+](=O)C1(Br)c1ccccc1 (configuration not stated) | 22% | 99% (active) | 86.7% (active) | 17% | 100% (active) | 93.8% (active) | -6% | 95% (active) | 92.6% (active) | 8% | 64% | 90.2% (active) | -24% | 96% (active) | 87.5% (active) | 25% | 99% (active) | 84.5% (active)
9 | Oc1ccc2c(ccc3ccccc32)c1 | 1% | 98% (active) | 97.5% (active) | -4% | 100% (active) | 97.3% (active) | 0% | 91% (active) | 99.4% (active) | -3% | 99% (active) | 99% (active) | 4% | 88% (active) | 99% (active) | -1% | 99% (active) | 99.2% (active)
10 | C=C1CC2(CCCC3(CC(=C)C(=O)O3)C2(C)C)OC1=O (configuration not stated) | 20% | 96% (active) | 33% | 14% | 98% (active) | 38.4% | 57% | 97% (active) | 38.8% | 15% | 96% (active) | 23.1% | 7% | 96% (active) | 44.6% | 12% | 97% (active) | 66.6%
11 | CC(C)C1/C(=N/O)CC(c2ccccc2)N(N=O)C1c1ccccc1 (configuration not stated) | 10% | 97% (active) | 82.3% (active) | -13% | 98% (active) | 93% (active) | 3% | 98% (active) | 90.7% (active) | 15% | 96% (active) | 87.7% (active) | 4% | 98% (active) | 88% (active) | -6% | 98% (active) | 90.3% (active)
12 | CS(=O)(=O)n1c(C(O)c2ccccc2)nc2ccccc21 (configuration not stated) | -4% | 4% | 8.95% | 10% | -1% | 17.8% | 2% | 8% | 3.1% | -82% | -1% | 27.8% | 5% | 38% | 5.6% | 0% | 1% | 14.2%
13 | CCCc1cc2c(cc1CN(C#N)Cc1cc3c(cc1CCC)OCO3)OCO2 | -4% | 54% | 95.3% (active) | 2% | 84% (active) | 96.3% (active) | 1% | 57% | 93.2% (active) | -2% | 60% | 95.8% (active) | -4% | 87% (active) | 97% (active) | -1% | 73% (active) | 95% (active)
14 | O=[N+]([O-])C1CCC(C2=CSC3CCCCC3N2)CC1 (configuration not stated) | 12% | 7% | 34.6% | -16% | 44% | 57.5% | -9% | 23% | 38.8% | 23% | 31% | 11.4% | 0% | 52% | 67.8% | -1% | 60% | 18%
15 | Cc1ccc(NC(=S)SCc2ccc(Cl)cc2)cc1Br | 48% | 99% (active) | 90.5% (active) | 25% | 99% (active) | 93.2% (active) | 64% | 100% (active) | 91% (active) | 48% | 99% (active) | 89.9% (active) | 65% | 99% (active) | 92.3% (active) | 38% | 99% (active) | 90.8% (active)
16 | Cc1ccc(C2(O)CC(c3ccc([N+](=O)[O-])o3)=NN2C(=O)COc2ccc(Cl)cc2)cc1 (configuration not stated) | 46% | 46% | 6.1% | 29% | 29% | 51.9% | 39% | 39% | 52.6% | 11% | 11% | 70.3% (active) | 10% | 10% | 37.6% | 43% | 43% | 34.3%
17 | O=C(N/C(=C\c1ccc(Cl)cc1)c1nc2ccccc2[nH]1)c1ccccc1 | 0% | 96% (active) | 97.3% (active) | -1% | 98% (active) | 97.5% (active) | 10% | 98% (active) | 96.8% (active) | -1% | 97% (active) | 96.5% (active) | 13% | 97% (active) | 98.1% (active) | 2% | 97% (active) | 96.7% (active)
18 | CN(Cc1cc(Br)cc(Br)c1O)Cc1c[nH]c2ccccc12 | -1% | 8% | 68.1% | 12% | 31% | 31.1% | 0% | 14% | 86.4% (active) | -2% | 0% | 62.2% | -4% | -1% | 40.9% | 36% | 48% | 74.5% (active)
19 | NN=C(CC(O)(C(F)(F)Cl)C(F)(F)Cl)CC(O)(C(F)(F)Cl)C(F)(F)Cl | 32% | 99% (active) | 98.9% (active) | 32% | 99% (active) | 99.2% (active) | 26% | 99% (active) | 99.1% (active) | 33% | 100% (active) | 99.3% (active) | 6% | 100% (active) | 99% (active) | 38% | 99% (active) | 98.8% (active)
